An excerpt weighted towards active compounds, which were near 6.5% of everything screened.
Vaccinia Venus = qHTS for Stage-Specific Inhibitors of Vaccinia Orthopoxvirus: Venus Reporter Primary qHTS | Vaccinia virus Venus reporter expression, fluorescence | Potency, µM (titrated, usually from 36.5 µM), for inactives: top-dose activity change, negative = inhibition, actives largely listed as inhibitors | 330,000 tested, 0.46% active; calls by dose curve; tested in A549 cells; note: potency is the fitted concentration of half-maximal effect; nearly all actives have a fitted effect of over 30% in size
Lassa entry inh = qHTS for Inhibitors of binding or entry into cells for Lassa Virus | Lassa virus pseudotype entry inhibition, cell reporter | Potency, µM (doses to about 37.9 µM), for the others: at the top dose activity change, negative = inhibition, hits mostly inhibitors | 300,000 tested, 1.2% active | AID 540256, 2011; calls by dose curve; tested in HEK293 cells; note: potency is the fitted concentration of half-maximal effect; nearly all actives have a fitted effect of over 50% in size
Vaccinia mCherry = qHTS for Stage-Specific Inhibitors of Vaccinia Orthopoxvirus: mCherry Reporter Primary qHTS; 310,000 tested, 0.63% active; Potency, µM (highest dose often 36.5 µM), without a hit: at the top dose activity change, negative = inhibition, hits mostly inhibitors; Vaccinia virus mCherry reporter infection, fluorescence; calls by dose curve; tested in A549 cells; note: potency is the fitted concentration of half-maximal effect; nearly all actives have a fitted effect of over 35% in size
HCMV inh = qHTS Assay for inhibitors of the human cytomegalovirus (HCMV); HFF cells, HCMV-luciferase reporter, 72 h; hits give low values; activity change, negative = inhibition, % at 57.5 µM; 410,000 tested, 4.5% active; AID 1259415, 2018; in the data active = activity change below about -60%; inconclusive = no clear call, values can overlap the other calls; inactive = above about -39%
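Steps: HFFs plated, 16 h 37C; compounds added; HCMV-luciferase added to MOI 1 PFU/cell; 72 h 37C; OneGlo reagent, 5 min room temperature; luminescence read, normalized to controls.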
FMDV antiviral = High Throughput Screening for Foot and Mouth Disease Virus Antivirals | Potency, µM (titrated, usually from 57.9 µM), inactives show top-dose activity change, negative = inhibition, usual class: inhibitors | 410,000 tested, 1.2% active | AID 1159524, 2015 | FMDV antiviral cell-based qHTS; calls by dose curve; tested in HEK293T cells; note: read-out not given here; potency is the fitted concentration of half-maximal effect; nearly all actives have a fitted effect of over 45% in size
MARV entry inh = qHTS for inhibitors of binding or entry into cells for Marburg Virus | 300,000 tested, 1.8% active | Marburg virus pseudotyped entry inhibition, cell reporter | Potency, µM (doses to about 37.8 µM), for the others: at the highest dose activity change, negative = inhibition, hits mostly inhibitors; calls by dose curve; tested in HEK293 cells; note: potency is the fitted concentration of half-maximal effect
An asterisk follows results filed as active; i = inactive; ? = inconclusive; nt = no result given; + = active, no number; ! = a repeat was not active; [ ] = dose if it differs, or a comment. % is set by controls: 0 for no effect and ±100 for the full control effect.

SMILES | Vaccinia Venus | Lassa entry inh | Vaccinia mCherry | HCMV inh | FMDV antiviral | MARV entry inh
O=C(c1ccc(CS(=O)Cc2ccccc2Cl)o1)N1CCN(c2cccc(Cl)c2)CC1 (centres undefined) | -24% | ? | -12% | -23 | -25% | ?
CC(=O)OC[C@H]1O[C@H](c2ccc(C(C)=O)cc2)C=C[C@@H]1OC(C)=O | nt | nt | nt | nt | nt | 2%[14.2 µM]
CCCCOP(=O)(c1ccc(N(C)C)cc1)C(O)c1c(Cl)cccc1Cl (centres undefined) | -11% | -3% | -19% | -76* | 71% | 2%
Cc1ccc(C)c(NS(=O)(=O)c2cc(C(=O)NCCSC3CCCCC3)ccc2C)c1 | -27% | -41% | ? | -14 | -13% | -18%
CCc1ccc(NC(=O)c2sc3nc(C)cc(C)c3c2NC(=O)c2ccccc2OC)cc1 | -13% | -6%[46.1 µM] | ? | 15 | 1% | 20%[46.1 µM]
Oc1cccc(Nc2nc(-c3ccccc3Cl)nc3ccccc23)c1 | -20% | -40%[46.1 µM] | 10µM* | ? | ? | ?
O=c1nc(/C=C/c2cccn2-c2ccc([N+](=O)[O-])cc2)cc(C(F)(F)F)[nH]1 | -29% | -3% | -30% | -24 | -20% | 13%[46.1 µM]
COc1ccccc1N1CCN(S(=O)(=O)CCNC(=O)CCc2ccccc2)CC1 | -20% | nt | -3% | -86* | ? | nt
COc1ccc(CNC(=O)c2cc3c(=O)n4ccccc4nc3n(Cc3ccco3)c2=N)cc1 | nt | nt | nt | nt | nt | 6%
CN(C(=O)C(C)(C)C)c1ccc(OCC(=O)N2CCc3ccccc3C2)cc1 | -3% | ? | i | -82* | ? | -23%[46.1 µM]
O=C(CN1C(=O)CCC1=O)Nc1nc(-c2ccccn2)cs1 | -19% | nt | 0% | -62* | -5% | nt
CN(C)c1ncnc2c1ccn2C1OC(CO)C(O)C1O (centres undefined) | ? | 3.5µM* | ? | -98* | -25% | 2.2µM*
COc1ccc(Nc2ncc(C(=O)N3CCC4(CC3)OCCO4)c3ccccc23)cc1 | -23% | -23% | nt | -76* | -14% | 13%
CN(CCO)c1cc(N(C)CCO)c([N+](=O)[O-])cc1[N+](=O)[O-] | -9% | 11%[46.1 µM] | -9% | -35 | -2% | 8%[46.1 µM]
O=C(NC1CCCCC1)c1ccc(S(=O)(=O)N2CCCCC2)cc1 | nt | 2.1µM* | nt | -26 | -9% | 3%
CCn1c(=O)c([N+](=O)[O-])c(NCCc2ccc(OC)c(OC)c2)c2ccccc21 | -14% | ? | -9% | -72* | 22µM* | ?
CCn1c(SC)nc2c([nH]c3ccccc32)c1=O | -23% | -4%[46.1 µM] | -23% | 115 | -3% | nt
COc1ccc2cc3c(N)nn(C(=O)c4ccc(F)cc4)c3nc2c1 | nt | nt | nt | -87* | -24% | nt
COc1ccc(Oc2cc(NC(=O)c3nn(C)cc3[N+](=O)[O-])cc([N+](=O)[O-])c2)cc1 | ? | ? | ? | -110* | ? | -51%
Cc1ccc(N2CCN(S(=O)(=O)c3cc(Br)cc4c3N(C(=O)C3CC3)CC4)CC2C)cc1 (centres undefined) | -2% | ? | -1% | 3 | -11% | -4%[46.1 µM]
CCNC(=O)CSc1nnc(-c2cccc(S(=O)(=O)N3CCOCC3)c2)o1 | ? | 27% | 11µM* | 12 | -6% | 19%[46.1 µM]
COc1ccccc1C(=O)Nc1ccnn1C1CCN(C(=O)c2ccoc2)CC1 | 1% | 6% | i | 3 | 16% | 22%
CN(c1cccc(NC(=O)CN(c2ccc(F)cc2)S(C)(=O)=O)c1)S(C)(=O)=O | -25% | -5% | -18% | -2 | -11% | 11%[46.1 µM]
CCOc1ccc(S(=O)(=O)N(CC(=O)NCCSc2ccccc2)c2ccccc2)cc1 | 5% | -11%[46.1 µM] | 5% | ? | -11% | 3%[46.1 µM]
CCC(NC(=S)NC1CCCCC1)c1ccccc1 (centres undefined) | nt | nt | nt | -89* | nt | nt
